Compound activity: PubChem BioAssay, The Scripps Research Institute Molecular Screening Center
M1 PAM: human M1 muscarinic receptor positive allosteric modulators, primary screen, CHO-K1 cells, Fluo-8 calcium fluorescence, 1536-well | CHO-K1 hM1, ACh EC20; 0% = ACh EC20, 100% = maximal ACh | 0.088% of 360,000 active | AID 588819, 2011 | activation, % at 3 µM | Muscarinic acetylcholine receptor M1 (Homo sapiens), P11229; in the data active = activation above about 19%, passing the limit was not always enough
Target sequence (P11229 whole entry, looked up): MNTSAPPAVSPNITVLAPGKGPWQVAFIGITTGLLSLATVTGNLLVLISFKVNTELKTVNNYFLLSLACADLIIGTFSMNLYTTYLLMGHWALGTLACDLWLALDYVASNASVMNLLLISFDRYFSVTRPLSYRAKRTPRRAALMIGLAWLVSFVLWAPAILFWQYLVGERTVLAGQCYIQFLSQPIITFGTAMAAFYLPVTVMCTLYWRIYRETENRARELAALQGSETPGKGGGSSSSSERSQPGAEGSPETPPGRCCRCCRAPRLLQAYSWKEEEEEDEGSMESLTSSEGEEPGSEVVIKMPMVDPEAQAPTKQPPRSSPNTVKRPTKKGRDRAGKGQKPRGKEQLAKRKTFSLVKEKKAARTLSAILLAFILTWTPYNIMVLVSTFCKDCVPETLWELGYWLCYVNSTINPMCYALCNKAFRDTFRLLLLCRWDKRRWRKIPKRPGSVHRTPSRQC
M1 ag: human M1 muscarinic receptor agonists, primary screen, Fluo-8 calcium fluorescence, CHO-K1 cells, HTS; activation, % at 3 µM; CHO-K1 hM1, agonist mode; 0% DMSO, 100% acetylcholine EC100; 0.33% of 360,000 active; Muscarinic acetylcholine receptor M1 (Homo sapiens), P11229; AID 588814, 2011;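 active = activation above the run's mean compound activation plus 3 SD, cut at about 16% in these data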;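 also: peak over basal fluorescence ratio within a 140 s kinetic read after compound addition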
M1 ag parental: counter-screen for M1 agonists: effect in parental CHO-K1 cells; Fluo-8 calcium fluorescence; scaled to maximal ATP response, vehicle zero; activation, % at 3 µM; 0.48% of 360,000 active; in the data active = activation above about 15%;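 also: untransfected CHO-K1 host cells lacking M1 receptor as counterscreen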
M1 antag: human M1 muscarinic receptor antagonists, primary screen, CHO-K1 cells, Fluo-8 calcium fluorescence, 1536-well | Muscarinic acetylcholine receptor M1 (Homo sapiens), P11229 | CHO-K1 hM1, ACh EC80 antagonist | inhibition, % at 3 µM | 1.3% of 360,000 active;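 active = percent inhibition above its own plate's cutoff, namely the mean of that plate's compound wells plus 3 SD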;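 also: peak over basal fluorescence ratio during 140 s after agonist addition; 0% = ACh EC80 plus DMSO and 100% = DMSO alone without agonist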
CHO-K1 Ca antag: M1 antagonist counterscreen hit in parental CHO-K1 cells; ATP-induced calcium, Fluo-8 fluorescence; inhibition, % at 3 µM; 0.6% of 360,000 active; AID 602250;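 active = inhibition above a per-plate cutoff, the plate's mean sample inhibition plus 3 SD, cut at about 24% in these data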;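 also: 0% = DMSO plus EC80 ATP and 100% = DMSO alone without ATP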
M1 PAM parental: nonselective calcium activators in parental CHO-K1 cells, primary screen, counter-screen for M1 PAM project, cell-based, Fluo-8 calcium fluorescence, full deck, 1536-well | ATP EC20; 0% at ATP EC20, 100% at ATP max | activation, % at 3 µM | 0.02% of 360,000 active | AID 602247, 2012;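 active = activation above the run cutoff, the mean activation of all test compounds plus 3 SD, cut at about 40% in these data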;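 also: peak over basal fluorescence ratio in a 140 s read after ATP addition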
An asterisk follows results filed as active. In the library only some 2.3% were active in any assay of this set; here they are far more common.

SMILES	M1 PAM	M1 ag	M1 ag parental	M1 antag	CHO-K1 Ca antag	M1 PAM parental
CCCCNC(=O)COC(=O)c1c2c(nc3ccccc13)CCC2	-10	-7	3	9	10	-8
CCC1CCCCN1CCCNC(=O)c1ccc2c(c1)N(Cc1c(F)cccc1Cl)C(=O)CS2 (centres undefined)	-22	-5	0	100*	-14	-10
Cc1cccc(NC(=O)CSc2nc3ccccc3c(=O)n2C)c1C	-20	2	12	33*	15	-9
COc1ccc(-c2noc(CCCC(=O)NC3CCCC3)n2)cc1	-13	-1	14	10	4	-4
COC(=O)c1ccc(C2c3[nH]c4ccccc4c3C[C@H]3C(=O)N(C)CC(=O)N23)cc1 (some centres undefined)	-2	0	2	12	-16	-7
CCn1nnnc1SCC(=O)NC1Cc2ccccc2C1	-4	-2	0	3	5	-19
COC(=O)c1ccc(CN2C(=O)NC(Cc3c[nH]c4ccccc34)C2=O)cc1 (centres undefined)	-5	1	15*	8	0	-5
Cc1cc(NC(=O)c2cnn3c(C(F)(F)F)cc(-c4ccccc4)nc23)no1	-17	-10	1	33*	-5	-12
Cc1ccc2[nH]cc(CCNS(=O)(=O)c3ccc(F)cc3)c2c1	8	-4	1	-11	-9	20
Cc1ccccc1C(=O)N1CCC(C(=O)NN2C(=O)NC3(CCC(C)CC3)C2=O)CC1 (centres undefined)	6	-2	1	-4	-1	13
COc1cccc(-c2nc(CS(=O)(=O)CC(=O)NCCCN3CCN(C)CC3)c(C)o2)c1	3	-5	0	-5	-14	10
O=c1c2ccccc2nnn1Cc1nnc(-c2ccccc2Br)o1	8	16*	11	-5	-29	18
CC(C)C[C@H](NC(=O)c1[nH]cnc1C(=O)Nc1ccc(CNC(=O)OC(C)(C)C)cc1)C(=O)OC(C)(C)C	-7	-1	0	24	-29	48*
Cc1cc(NC2CCCCC2)nc(NCc2ccccc2)n1	-20	-4	15*	35*	22	8
COc1cc(NC(=O)C/C(C)=N/NC(=O)C(=O)NC2CCCCC2)c(OC)cc1Cl	3	-3	-1	-8	3	-13
O=C(Nc1ccc(Br)cc1)NC1CCCCCCC1	-14	3	14	30*	10	-1
CCn1c(=Nc2ccc(N3CCOCC3)cc2)ccc2ccccc21	-13	-10	0	10	14	-5
CN1CCN(C(=O)CCc2nc3ccccc3n2-c2ccccc2)CC1	14	-7	0	-21	-11	22
CCOC(=O)c1cnc2c(CC)cccc2c1NCCN1CCOCC1	-26	-9	0	64*	23	-11
Cc1ccc(C(O)(CCN2CCCCC2)c2ccccc2)cc1 (centres undefined)	-27	-9	0	101*	-8	5
CCOC(=O)C1CCCN(C(=S)Nc2ccc(S(=O)(=O)N3CCOCC3)cc2)C1 (centres undefined)	-30	63*	1	54*	-10	6
O=C(CCCCl)N1CCc2[nH]c3ccccc3c2C1	-2	24*	1	-17	-4	-12
CN(CC(=O)Nc1ccccc1Cl)C(=O)c1cccc(S(=O)(=O)N2CCN(c3ccc(F)cc3)CC2)c1	-4	7	5	19	22	-15
CCCCCCCCCCn1ccc(=N)cc1	-25	-8	0	63*	7	2
COc1cccc(Oc2coc3c(CN4CCOCC4)c(O)ccc3c2=O)c1	-4	-6	0	21	28*	-2
SMILES	M1 PAM	M1 ag	M1 ag parental	M1 antag	CHO-K1 Ca antag	M1 PAM parental
CCc1nc2ccc(C(=O)Nc3cc(-c4ccccc4)ccc3OC)cn2c1N(C=O)CCC(C)C	13	1	1	-12	-9	13
COC(=O)C[C@H]1C[C@@H]2c3cc(NC(=O)CN(C)C)ccc3O[C@@H]2[C@H](CO)O1	9	-1	1	-19	-11	17
O=[N+]([O-])c1cccc(COc2ccc(CN3CCOCC3)cc2)c1	-26	-4	2	49*	-13	16
COc1ccccc1C(CNC(=O)c1cccc(S(=O)(=O)N2CCCc3ccccc32)c1)N(C)C (centres undefined)	-31	-9	1	101*	-3	-10
COc1cccc(NC(=O)CCc2nc(-c3ccccc3F)no2)c1	9	1	3	-4	-2	15
CCOC(=O)C1=C(COC(=O)/C=C/c2ccccc2F)NC(=O)NC1C (centres undefined)	-13	0	2	27*	21	-31
CC1=CC(C)(C)N(C(=O)c2ccc(F)cc2)c2cc3c(cc21)OCO3	8	18*	5	10	-5	28
Brc1ccc(-c2c[n+]3c(n2-c2ccccc2)SCC3)cc1	-26	-9	0	73*	-1	-10
COc1cc(NC(=S)N2CCN(C(c3ccccc3)c3ccccc3)CC2)cc(OC)c1	-23	-8	0	30*	-3	3
CCOC(=O)C1(C(=O)OCC)NC(=O)CC1CC (centres undefined)	6	0	1	-16	-16	14
Cc1cc(OCC(=O)Nc2ccncc2)c(C)cc1Br	-19	4	14	37*	32*	-15
O=C(c1cc(C2CC2)nn1-c1ccccc1)N1CCN(c2ccccn2)CC1	-21	-8	1	30*	7	8
Cc1nn(Cc2ccc(Cl)c(Cl)c2)c(C)c1NC(=O)c1noc2c1CCCCC2	27*	-4	1	9	13	5
COC(=O)COc1ccc(S(=O)(=O)NCc2ccc3c(c2)OCO3)cc1	-4	3	8	5	10	-4
CCN1CCC2(CC1)N=C(c1ccc(F)cc1)C(=S)N2C(=O)c1ccc(C(C)(C)C)cc1	-28	-15	1	101*	8	-7
Cc1cc2cc(CNC(=O)c3ccc(S(=O)(=O)N4CCOCC4)cc3)ccc2n1C	-31	-10	2	76*	-7	20
COc1ccc(CSc2nc(C)cc(=O)[nH]2)cc1Br	4	-3	19*	-7	-3	18
Cc1ccc2nc3n(c(=O)c2c1)CCCCC3	-19	-8	0	19*	-5	8
C[C@H]1CN=C(N(C)C)N1CC1CCC(C(C)(C)C)CC1 (some centres undefined)	-32	-10	2	51*	-17	16
